# Laboratory results published in the supplement of paper PMC11624193, “Coupling cellular drug-target engagement to downstream pharmacology with CeTEAM” (Nature Communications, 2024).
# Where a name gives a salt, the structure may show the parent alone. Values without a mark were called inactive.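 Rule for the calls: active = log2 fold change beyond 2 SD from the library mean after excluding viability outliers; inactive = within 2 SD.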
# Target: PARP1 L713F-nLuc biosensor (HCT116) (UniProt P09874)
# Sequence (P09874 whole entry L713F, looked up): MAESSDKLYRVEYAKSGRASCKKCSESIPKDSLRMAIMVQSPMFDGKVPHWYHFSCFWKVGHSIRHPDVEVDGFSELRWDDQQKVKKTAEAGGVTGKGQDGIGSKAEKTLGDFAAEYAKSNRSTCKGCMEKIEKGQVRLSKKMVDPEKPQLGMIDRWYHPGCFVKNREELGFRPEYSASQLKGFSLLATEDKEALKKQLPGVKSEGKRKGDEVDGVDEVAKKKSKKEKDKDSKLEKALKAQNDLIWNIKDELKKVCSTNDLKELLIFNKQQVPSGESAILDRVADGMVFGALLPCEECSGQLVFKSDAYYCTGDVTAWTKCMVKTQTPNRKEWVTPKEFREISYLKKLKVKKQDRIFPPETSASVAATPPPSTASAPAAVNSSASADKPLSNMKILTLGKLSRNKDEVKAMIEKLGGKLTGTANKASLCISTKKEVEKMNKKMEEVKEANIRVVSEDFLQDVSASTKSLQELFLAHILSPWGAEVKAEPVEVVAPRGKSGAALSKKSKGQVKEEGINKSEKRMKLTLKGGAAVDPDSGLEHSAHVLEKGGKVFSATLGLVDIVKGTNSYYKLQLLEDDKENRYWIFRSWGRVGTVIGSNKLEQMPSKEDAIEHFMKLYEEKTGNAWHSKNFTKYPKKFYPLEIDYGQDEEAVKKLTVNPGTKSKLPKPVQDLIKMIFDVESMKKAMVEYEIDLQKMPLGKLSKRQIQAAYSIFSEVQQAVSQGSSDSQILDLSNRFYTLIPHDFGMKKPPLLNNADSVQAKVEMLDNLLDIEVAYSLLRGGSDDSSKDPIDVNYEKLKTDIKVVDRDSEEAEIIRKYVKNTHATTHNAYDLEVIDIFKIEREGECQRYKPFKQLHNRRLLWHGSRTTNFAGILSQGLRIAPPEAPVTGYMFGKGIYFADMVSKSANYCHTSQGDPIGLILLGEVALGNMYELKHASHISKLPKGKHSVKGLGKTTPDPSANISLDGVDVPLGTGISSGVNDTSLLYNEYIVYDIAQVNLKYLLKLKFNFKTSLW
# Experiment: PARP1 L713F-nLuc/akaLuc ratio relative to DMSO control (biosensor stabilization) (fold change); higher = more PARP1 biosensor stabilization (target engagement / stabilizer), active = hit call of the paper
# Details: stock concentration (mM; final µM = stock mM x 1): 10; 24 h
row,Structure (SMILES),PARP1 L713F-nLuc/akaLuc ratio
1,S=c1[nH]cnc2nc[nH]c12 [Mercaptopurine (6-MP)],2.51
2,Cc1[nH]n(-c2ccccc2)c(=O)c1N=Nc1ccc(N2CCOCC2)cc1,1.04
3,N#Cc1ccc(C(=O)N(Cc2cccs2)C2CC2)cc1,1.18
4,CO[C@H]1C[C@@H]2CC[C@@H](C)[C@@](O)(O2)C(=O)C(=O)N2CCCC[C@H]2C(=O)O[C@H]([C@H](C)C[C@@H]2CC[C@@H](O)[C@H](OC)C2)CC(=O)[C@H](C)/C=C(\C)[C@@H](O)[C@@H](OC)C(=O)[C@H](C)C[C@H](C)/C=C/C=C/C=C/1C [Rapamycin (Sirolimus)],0.6
5,NC(=O)c1cccc(N)c1 [3-Aminobenzamide],0.995
6,O=C(O)c1ccc2c(c1)nc(Nc1cccc(Cl)c1)c1ccncc12 [Silmitasertib (CX-4945)],0.822
7,CNC(=O)c1ccc(N2C(=S)N(c3ccc(C#N)c(C(F)(F)F)c3)C(=O)C2(C)C)cc1F [Enzalutamide (MDV3100)],0.993
8,Cc1ncc(Cl)cc1NCc1ccc(C(=O)N[C@@H](CC2CCCC2)C(=O)NC2CC2)s1,0.585
9,C[C@H](Nc1cc(-c2cnn(C)c2)cc(Nc2cnccn2)n1)c1ccc(F)cc1 [Ilginatinib hydrochloride],0.281 (active)
10,CC(=O)O[C@@]12CO[C@@H]1C[C@H](O)[C@@]1(C)C(=O)[C@H](O)C3=C(C)[C@@H](OC(=O)[C@H](O)[C@@H](NC(=O)OC(C)(C)C)c4ccccc4)C[C@@](O)([C@@H](OC(=O)c4ccccc4)[C@H]21)C3(C)C [Docetaxel],1.44
11,CCN(CC)C(=S)SSC(=S)N(CC)CC [Disulfiram],0.658
12,O=C(O)Cn1nnc(-c2ccc(CN(CCCCOc3ccc(CN4CCCC4)cc3)CCc3ccccc3)cc2)n1 [TH1834 (dihydrochloride)],1.29
13,C[C@@H]1COCCN1c1cc(C2([S@](C)(=N)=O)CC2)nc(-c2cc[nH]c3nccc2-3)n1,1.79
14,Cc1cc(Nc2ccc(NC(=O)c3ccc(Nc4ccnc5ccccc45)cc3)cc2)nc(N)n1,1.38
15,N#Cc1ccc2[nH]c(O)c(-c3ccc(CN4CCOCC4)cn3)c2c1,0.881
16,O=C(O)CNC(=O)c1ncc(-c2cccc(Cl)c2)cc1O [Vadadustat],1.03

row,Structure (SMILES),PARP1 L713F-nLuc/akaLuc ratio
1,COc1ccc(C2(CNC(=O)c3ccc(NC(=O)c4ccco4)cc3)CCOCC2)cc1,1.23
2,O=C(c1ccc(Cl)cc1Cl)n1nnc2ccccc21,0.91
3,O=C(Nc1ccc(C(F)(F)F)cc1)Nc1ccc(S(=O)(=O)N2CCC[C@H]2C(=O)Nc2ccccc2)cc1,0.728
4,CC1=C(C)C(=O)C(C(C)(C)CC(=O)N(CCCCSC[C@H]2O[C@@H](n3cnc4c(N)ncnc43)[C@H](O)[C@@H]2O)Cc2cccc(-c3ccc(Cl)cc3)c2)=C(C)C1=O,0.784
5,N#Cc1ccc(-c2csc(NN=C3CCCC3)n2)cc1 [Remodelin (hydrobromide)],0.897
6,C[C@H](Nc1ncnc2[nH]cnc12)c1cc2ccc(F)cc2nc1-c1ccccn1,0.767
7,CN(C)CCCNC(=O)c1ccc(-c2cc(O)c3ncccc3c2)cc1,0.5
8,Cc1nc(=O)c2cc(CN(C)c3ccc(C(=O)N[C@@H](CCC(=O)O)C(=O)O)s3)ccc2[nH]1 [Raltitrexed],1.07
9,C[C@@H]1CCN(C(=O)CC#N)C[C@@H]1N(C)c1ncnc2[nH]ccc12 [Tofacitinib],0.723
10,Cc1ccc(C(=O)Nc2cccc(C(F)(F)F)c2)cc1Nc1nc(-c2cccnc2)nc2c1cnn2C,0.656
11,C#Cc1cccc(Nc2ncnc3cc(OCCOC)c(OCCOC)cc23)c1 [Erlotinib],0.565
12,O=c1ncccn1[C@@H]1O[C@H](CO)[C@@H](O)[C@H]1O [Zebularine],0.711
13,CCOC(=O)c1ccnc(CNCC(=O)N(CC)CCN(C)C)c1,2.92 (active)
14,COc1cc(/C=C/C(=O)CC(=O)/C=C/c2ccc(O)c(OC)c2)ccc1O [Curcumin],1.12
15,COc1cc2ncnc(Nc3ccc(O)c(Br)c3)c2cc1OC,0.973
